Ins promoter up – MIN6 insulin promoter up-regulation; MIN6 insulin promoter-GFP reporter, high-content imaging; hits give high values; z-score at 5 µM; hit rate 0.3% among 190,000; AID 1625;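 active = z-score above 3 at 5 µM with at least 500 cells counted in the well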
INS promoter inh – TRM-6 insulin promoter activity inhibition; TRM-6 cells (human fetal islet line), insulin promoter-eGFP reporter, imaging; reporter expression induced with tamoxifen; inhibition, % at 2 µM; hit rate 0.9% among 130,000; AID 1273;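 active = inhibition above the mean plus 3 SD, with well images judged a real hit on visual review, cut at about 60% in these data, passing the limit was not always enough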
WT yeast gro inh – growth inhibition of WT yeast, mitochondrial fusion screen; mitochondrial fusion phenotypic screen, WT strain; inhibition, % at 10 µM; AID 1362; hit rate 2.1% among 190,000; in the data active = inhibition above about 58%; tested in S. cerevisiae
ROMK mod – modulators of human ROMK potassium channel. P48048. Tet-inducible ROMK, thallium flux fluorescence; actives lie on both sides. B-score at 10 µM. hit rate 2% among 130,000. AID 1918;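 active = signal ratio slope over the read window, or its plate-corrected B-score, at least 3 SD from the plate mean, either direction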;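 note: B-score of the F/F0 ratio slope over 7 to 12 s after thallium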
Target sequence (P48048 whole entry, looked up): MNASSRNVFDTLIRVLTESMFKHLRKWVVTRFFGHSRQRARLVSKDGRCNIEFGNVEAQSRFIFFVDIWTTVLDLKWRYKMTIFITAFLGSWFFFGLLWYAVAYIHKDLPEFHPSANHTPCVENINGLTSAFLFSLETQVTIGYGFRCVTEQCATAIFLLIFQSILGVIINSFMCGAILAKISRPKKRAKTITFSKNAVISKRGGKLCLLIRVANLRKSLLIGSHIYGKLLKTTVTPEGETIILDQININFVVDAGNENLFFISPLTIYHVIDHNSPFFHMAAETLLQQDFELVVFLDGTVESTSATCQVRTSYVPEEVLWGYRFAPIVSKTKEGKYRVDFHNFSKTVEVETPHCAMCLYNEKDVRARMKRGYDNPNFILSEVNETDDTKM
Cl transport mod – KCC2 (human) Cl- transport modulation; hit rate 2.2% among 190,000; AID 1456; B-score of Tl+ flux slope (higher = more flux/activation; lower = inhibition) at 10 µM; KCC2 cells, thallium flux FluoZin-2 fluorescence; Q9H2X9;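 active = thallium flux slope and its plate-corrected score both differing from the plate sample mean at a set confidence after two filtering rounds, in either direction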;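 note: slope of fluorescence scaled to starting intensity during 10 to 20 s after thallium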
L major viab – Leishmania major promastigote growth inhibition. Leishmania major promastigotes, resazurin fluorescence viability. inhibition, % at 10 µM. hit rate 9% among 200,000. AID 1063; in the data active = inhibition above about 50%;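 note: promastigotes grown with compound for 44 hours at 28 °C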
Hits are given with their value; n = inactive; x = no result given. An excerpt weighted towards active compounds, which were near 12% of everything screened.

SMILES	Ins promoter up	INS promoter inh	WT yeast gro inh	ROMK mod	Cl transport mod	L major viab
Cc1cc(C)n(-c2nc(SCCN(C)C)c3c4c(sc3n2)COC(C)(C)C4)n1	n	n	n	x	n	101
O=C(Nc1nnc(-c2ccncc2)s1)Nc1ccccc1F	n	x	n	n	n	60
COc1ccc(-c2nnc(SCc3ccccc3F)o2)cc1	x	87	n	x	n	n
O=C(CCc1ccccc1)N1CCN(c2ccccn2)CC1	n	n	n	n	n	52
O=C(NCCCn1ccnc1)C(=O)NCC(c1cccnc1)N1CCN(c2ccc(F)cc2)CC1 (centres undefined)	n	n	n	n	n	n
O=C(NCCc1ccccc1)c1ccc(Br)o1	n	n	n	n	x	n
CCn1c(/C=C\c2ccccc2C)nc2ccccc2c1=O	x	n	n	n	n	n
CCn1c(SCc2nc3ccccc3s2)nnc1-c1ccccc1	n	n	n	n	n	65.3
CC(=O)Nc1ccc(S(=O)(=O)N(C)CC(=O)N/N=C/c2cccc(O)c2)cc1	n	x	n	n	n	n
Cc1ccc(N(C(=O)c2nsc(Cl)c2Cl)C(C(=O)NC2CCCC2)c2ccc(O)cc2)cc1C (centres undefined)	n	n	n	n	n	76.4
O=C(Nc1cccc(NC(=O)c2ccco2)c1)c1ccc2c(c1)OCCO2	n	x	n	n	n	51.3
COc1ccc(/C=C(/C#N)C(=O)Nc2cccc(C)c2C)cc1C(=O)O	n	n	n	x	x	n
COc1ccc(-c2noc(CCCC(=O)NCCc3ccccc3)n2)cc1OC	n	n	n	x	x	n
CN(C)C(=O)CCC(=O)N1CCCC(C(=O)c2ccc3c4c(cccc24)CC3)C1 (centres undefined)	n	x	n	n	x	n
O=c1[nH][nH]c(-c2ccccc2O)c1C(C[N+](=O)[O-])c1ccc(Br)cc1 (centres undefined)	n	n	n	n	n	100
Cc1csc(SCC(=O)NCc2ccc3c(c2)OCO3)n1	n	x	x	x	n	x
COC(=O)c1ccc(COC(=O)CNS(=O)(=O)c2ccc(C)cc2)cc1	n	73	n	n	n	n
CCNC(=S)NCc1ccco1	n	n	n	n	n	59
Cc1ccc(CSCc2nc3ccccc3[nH]2)cc1	x	x	67	n	n	n
C/C(=N\Nc1nc2ccccc2[nH]1)c1ccc(Cl)s1	n	x	n	x	n	90
COc1nc(N)nc(CC(=O)C2CC2)n1	n	x	n	n	n	n
COc1ccc(N(C(=O)CS(=O)CC(=O)Nc2ccc(F)cc2)C(C(=O)NC2CCCCC2)c2cccs2)cc1 (centres undefined)	n	n	n	n	n	n
Cc1ccc2nc(N(CCN(C)C)C(=O)c3cc(Cl)sc3Cl)sc2c1	n	n	n	x	n	n
COc1ccc2c(c1)SC1=NCCS(=O)(=O)N12	n	x	n	n	x	n
CC(C)N1C(=O)S/C(=C/c2cccnc2)C1=O	n	n	n	x	n	71
SMILES	Ins promoter up	INS promoter inh	WT yeast gro inh	ROMK mod	Cl transport mod	L major viab
O/N=C/c1ccc2ccccc2n1	n	x	x	n	n	x
COc1ccc(/C=C/C(=O)NCc2cn(C)nc2C)cc1COc1ccc(Br)cc1	x	n	n	x	n	n
CC(C)COc1ccc(C/C(N)=N/n2cnnc2)cc1	n	x	n	n	x	n
O=C(N/N=C/c1cc(Cl)cc(Cl)c1O)c1ccncc1	n	x	x	x	n	x
O=C(C1CCCO1)N1CCN(C(=S)Nc2ccccc2Cl)CC1 (centres undefined)	n	n	n	n	n	n
O=C(NCC(F)(F)F)Nc1ccccn1	n	n	n	n	x	n
O=C(CSc1nc(-c2cccs2)cc(C(F)(F)F)n1)Nc1cc(OCC(F)(F)C(F)F)cc([N+](=O)[O-])c1	n	n	n	n	n	84.3
COC(CN(C(=O)CCl)C(C(=O)NC1CCCC(C)C1C)c1ccc(C)cc1)OC (centres undefined)	n	n	n	n	n	100
Cc1c(Cl)cccc1NC(=O)CCN1CCCC(C)C1 (centres undefined)	n	n	n	x	n	n
OCCC1CN(Cc2ccccc2OC2CCCC2)CCN1Cc1ccsc1 (centres undefined)	n	x	n	n	n	61
CCCCSc1nnc(-c2ccccc2N)c(=O)[nH]1	n	x	n	x	n	n
COC(=O)c1c(NS(=O)(=O)c2ccc(C)cc2)sc2c1CCC(C)C2 (centres undefined)	x	n	n	x	16	n
COc1ccc(CCNCC(O)COc2cccc(Br)c2)cc1 (centres undefined)	n	x	n	n	n	52
CCN(CC)CCCN1C(=O)CSC1c1ccc2c(c1)OCO2 (centres undefined)	n	x	n	x	n	n
CCc1ccc(OCC(=O)N2c3ccccc3CCc3ccccc32)cc1	n	n	81	n	n	n
COc1ccccc1NS(=O)(=O)c1cc(N/C(=N\S(=O)(=O)c2ccccc2)c2ccc(F)cc2)ccc1Cl	n	n	n	x	n	99
CC(NCc1ccncc1)C12CC3CC(CC(C3)C1)C2 (centres undefined)	n	x	n	n	n	69
CN(C(=O)COC(=O)/C=C/c1ccccc1[N+](=O)[O-])c1ccccc1	n	x	n	n	n	n
Cc1cc2nc(-c3ccc(SCC(=O)N4CCOCC4)nc3)[nH]c2cc1C	n	n	n	n	n	60
Cc1ccc(N(CCC(=O)Nc2nnc(C3CC3)s2)S(=O)(=O)c2ccccc2)cc1	n	n	n	n	n	53
O=C(NCc1ccc2c(c1)OCO2)c1ccc(Br)s1	n	x	x	x	n	x
CC(C)(C)n1nnnc1C(c1cccc(C#N)c1)N1CCC(Cc2ccccc2)CC1 (centres undefined)	n	n	n	x	n	83
Fc1ccccc1COc1cccc(/C=N/n2cnnc2)c1	n	n	n	x	x	n
O=C(/C=C/c1ccc(N2CCCCC2)c([N+](=O)[O-])c1)c1ccc(S(=O)(=O)N2CCCC2)cc1	n	n	n	n	n	100
Nn1c(SCC(=O)NC(=O)NCc2ccccc2)nnc1C1CC1	n	n	n	n	n	n
SMILES	Ins promoter up	INS promoter inh	WT yeast gro inh	ROMK mod	Cl transport mod	L major viab
COc1ccccc1N1CCN(S(=O)(=O)c2cccs2)CC1	n	n	n	n	n	54.0
CC(=O)c1cc2c(cc1N/C(=N/S(=O)(=O)c1ccc(C)cc1)c1ccccc1)OCO2	n	n	n	n	n	59
Cc1ccccc1C(=O)NC(=S)NCCN1CCOCC1	n	n	n	n	n	83
CCOC(=O)c1cnc2ccc(C(=O)OC)cc2c1NCCc1ccc(OC)c(OC)c1	n	n	n	n	n	n
O=C1N=c2ccccc2=C1c1sc(=S)n(CC2CCCO2)c1O (centres undefined)	n	x	n	x	n	n
N=c1n(CC(=O)c2ccc(Br)s2)c2ccccc2n1Cc1ccccc1	x	x	x	x	n	x
COc1ccc(-c2nn(-c3ccccc3)cc2/C=N/NC(N)=S)cc1OC	n	n	n	n	n	80
O=C(c1cc(-c2ccco2)nn1-c1cccc(Cl)c1)N1CCCCC1	n	n	n	x	n	n
C#CCn1cnc2c(cnn2-c2ccc(C)c(C)c2)c1=O	n	n	60	n	x	n
CCC(c1nnnn1C1CCCC1)N(Cc1cccs1)Cc1cc2cc(C)ccc2[nH]c1=O (centres undefined)	n	x	n	x	n	63
Cc1cccc(-c2nc(CN3CCCC(C(=O)NC4CCCC4)C3)c(C)o2)c1 (centres undefined)	n	n	n	x	n	n
Brc1c(OCCOCCn2cncn2)ccc2ccccc12	n	n	n	x	n	65

Bioassay records from PubChem.
